Results from PubChem BioAssay AID651916 (Vanderbilt Specialized Chemistry Center, 2012).
The source made the active and inactive calls. How the calls were made is not given here.

Target: Histone deacetylase 3 (Homo sapiens) (UniProt O15379)
Test: inhibitors of recombinant human HDAC3 – biochemical, selectivity assay for E-cadherin restoration project, profiling panel (AID 651916)

Sequence of Histone deacetylase 3 (Homo sapiens) (O15379 whole entry, looked up): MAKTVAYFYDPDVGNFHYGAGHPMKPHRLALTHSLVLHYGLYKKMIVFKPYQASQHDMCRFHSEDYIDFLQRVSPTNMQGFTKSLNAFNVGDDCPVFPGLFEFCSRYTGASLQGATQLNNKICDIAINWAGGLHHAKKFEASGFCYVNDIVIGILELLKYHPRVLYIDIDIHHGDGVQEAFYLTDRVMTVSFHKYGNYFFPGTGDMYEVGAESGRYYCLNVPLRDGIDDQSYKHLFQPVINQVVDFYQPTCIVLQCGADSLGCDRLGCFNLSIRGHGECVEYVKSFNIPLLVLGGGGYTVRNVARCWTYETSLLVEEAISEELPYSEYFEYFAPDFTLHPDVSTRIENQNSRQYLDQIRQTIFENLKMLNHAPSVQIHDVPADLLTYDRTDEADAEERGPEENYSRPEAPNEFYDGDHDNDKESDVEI

## O=C(NCCCNC(=O)c1ccc[nH]c1=O)c1cc(-c2ccccc2)on1
  outcome: inactive
